High-throughput results (PubChem)
In the library only some 1.7% were active in any assay of this set; here they are far more common.
TRHR enhancer: allosterically enhances the human TRH receptor; P34981; enhancement, % at 2 µM; TRHR cells, fluo-8 calcium fluorescence, EC20 TRH enhancement; 360,000 tested, 0.66% active; AID 493056; in the data active means enhancement above about 30%; further: 0% is about no effect
Target sequence (P34981 whole entry, looked up): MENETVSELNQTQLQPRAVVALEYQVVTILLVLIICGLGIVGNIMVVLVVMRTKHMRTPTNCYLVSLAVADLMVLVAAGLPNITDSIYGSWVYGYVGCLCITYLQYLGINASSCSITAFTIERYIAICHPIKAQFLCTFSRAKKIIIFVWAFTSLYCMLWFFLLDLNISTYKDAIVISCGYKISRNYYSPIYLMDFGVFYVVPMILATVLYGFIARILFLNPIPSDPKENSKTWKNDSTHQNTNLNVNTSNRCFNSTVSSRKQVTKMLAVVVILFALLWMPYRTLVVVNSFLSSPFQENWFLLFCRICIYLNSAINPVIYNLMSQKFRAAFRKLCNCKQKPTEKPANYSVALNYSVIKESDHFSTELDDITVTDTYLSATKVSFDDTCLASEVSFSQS
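Enhancer read-out: after compound pinning and an initial kinetic agonist-mode read, an EC20 of TRH (10 nM final) was injected and fluo-8 calcium signal (Ex 480/Em 530) followed at 1 s/cycle for 100 cycles in TRHR-expressing cells.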
KCNH2 3.1 inh: inhibitors of human KCNH2 3.1 potassium channel isoform; U2OS KCNH2 3.1, thallium flux FluxOr; stronger effect = lower value; activity change, % (tested at about 1.8 µM); 340,000 tested, 0.95% active; AID 720553;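 active means maximum activity change below -70%; inconclusive means maximum activity change from -70% to -50%; inactive means maximum activity change above -50%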;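 further: thallium influx rate constant from kinetic fluorescence after stimulation buffer; on the % scale 0 is the no-effect control and ±100 the full control effect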
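We transduce U2OS cells with the mutant 3.1 virus, culture them overnight, load FluxOr with Red40 quencher for 45 min, then add stimulation buffer and read kinetically for 2 min to derive a normalized rate constant.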
TRPML1 blocker: human mucolipin-1 channel inhibition | AID 624415 | 390,000 tested, 0.02% active | Q9GZU1 | TRPML1-inducible cells, Ca2+ dye fluorescence, FDSS; stronger effect = lower value; inhibition of EC80 agonist-evoked calcium signal | activity change, negative = inhibition, % (test concentration not listed); in the data active means activity change below about -50%; inconclusive means between about -30% and that limit;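 further: stimulus is agonist 54-4 at its EC80 concentration; on the % scale 0 is the no-effect control and ±100 the full control effect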
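Tet-induced TRPML1-DL cells loaded with Ca8 no-wash calcium dye were read kinetically on FDSS. Compound addition was followed by EC80 agonist 54-4 (4 uM final); inhibition was read over 110 s.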
TRPML1 agonist: agonists of human TRPML1 channel. Q9GZU1. TRPML1-expressing cells, Ca2+ dye fluorescence, FDSS. activation, % (no concentration beside the values). 410,000 tested, 0.12% active. AID 624414; in the data active means activation above about 50%; inconclusive means mostly about 30% to 49%; further: 0% is about no effect
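Tetracycline-induced TRPML1-DL cells are seeded and incubated overnight before loading with a no-wash Ca2+ dye and quencher. Agonist activity is taken from the 110 s fluorescence read following compound pin-transfer on an FDSS, before EC80 54-4 challenge.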
KCNH2 WT inh: KCNH2 (human, wildtype) channel inhibition; Q12809; U2OS, BacMam KCNH2, thallium flux FluxOr; stronger effect = lower value; activity change, % at 1.84 µM; 340,000 tested, 0.37% active; AID 720551;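 active means maximum activity change below -70%; inconclusive means maximum activity change between -70% and -50%; inactive means maximum activity change above -50%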; further: on the % scale 0 is the no-effect control and ±100 the full control effect
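U2OS cells were transduced with wild-type KCNH2 virus (2.03 x 10^8 / mL) for 4 h at room temperature, then cultured overnight at 37 C. Thallium flux was read with FluxOr dye. Rate constants were normalized to DMSO controls.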
TRHR agonist: TRH receptor (human) agonism. P34981. TRHR cells, calcium flux fluo-8, FDSS agonist mode. activation, % at 2 µM. 360,000 tested, 0.18% active. AID 493084; in the data active means activation above about 30%; further: 0% is about no effect
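Fluo-8-loaded TRHR cells; 10 s baseline, compound added, kinetic Ca2+ fluorescence read 1/s, agonist mode.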
* marks the source's active call; other numbers are inactive results.

Results for Nc1nc(N)c2c(OCc3ccc(C(F)(F)F)cc3)cccc2n1 ?
TRPML1 agonist: 10

How did Cc1ccc(NC(=O)CSc2nnc(COc3ccc(C#N)cc3)n2-c2ccccc2)cc1C do in these assays?
TRHR enhancer: 3; KCNH2 3.1 inh: -71*; TRPML1 blocker: 26; TRPML1 agonist: 3; KCNH2 WT inh: -13; TRHR agonist: 0

Results for CC1(C)C2CCC(C2)C1C/C=N/NC(N)=S (centres undefined) ?
TRHR enhancer: 33*; KCNH2 3.1 inh: -3; TRPML1 blocker: -5; TRPML1 agonist: 2; KCNH2 WT inh: -1; TRHR agonist: 0

How did COc1cccc(/C=N/Nc2ccccc2C(=O)O)c1O do in these assays?
TRHR enhancer: -20; KCNH2 3.1 inh: -25; TRPML1 blocker: -7; TRPML1 agonist: 1; KCNH2 WT inh: 0; TRHR agonist: -1

What do the screens show for `CCCCCCn1c(=O)[nH]c2nc3cc(N)ccc3nc2c1=O`?
TRHR enhancer: 31*; KCNH2 3.1 inh: -1; TRPML1 blocker: -10; TRPML1 agonist: 51*; KCNH2 WT inh: -36; TRHR agonist: 130*

How did O=C(CCc1c[nH]c2ccccc12)OCC(=O)N1CCN(S(=O)(=O)c2ccccc2)CC1 do in these assays?
TRHR enhancer: -4; KCNH2 3.1 inh: -17; TRPML1 blocker: 1; TRPML1 agonist: 0; KCNH2 WT inh: -101*; TRHR agonist: 0

Results for OCCNC(=S)Nc1ccc2c(c1)OCCO2 ?
TRHR enhancer: 0; KCNH2 3.1 inh: 0; TRPML1 blocker: -11; TRPML1 agonist: 0; KCNH2 WT inh: 0; TRHR agonist: -1

Results for CCOc1ccc(NC(=O)CN(C)Cc2ccc3c(c2)OCO3)cc1S(=O)(=O)N1CCCC1 ?
TRHR enhancer: -13; KCNH2 3.1 inh: 0; TRPML1 blocker: 7; TRPML1 agonist: 2; KCNH2 WT inh: -30; TRHR agonist: -1

How did NC(=O)CN1CCN(c2nc(-c3ccc(F)cc3)cs2)CC1 do in these assays?
TRHR enhancer: -1; KCNH2 3.1 inh: 3; TRPML1 blocker: -3; TRPML1 agonist: -1; KCNH2 WT inh: 3; TRHR agonist: 0

What do the screens show for `COc1ccc(N2CCN(CCNC(=O)Nc3ccc(C)c(Cl)c3)CC2)cc1`?
TRHR enhancer: 9; KCNH2 3.1 inh: -90*; TRPML1 blocker: -23; TRPML1 agonist: 0; TRHR agonist: 0

What do the screens show for `Cc1cc(OCc2cccc(Cl)c2)c(C)cc1CN1CCOCC1`?
TRHR enhancer: -3; KCNH2 3.1 inh: -71*; TRPML1 blocker: 83; TRPML1 agonist: 0; KCNH2 WT inh: 8; TRHR agonist: 0

How did Cc1ccccc1CNC(=O)C1CCCN(c2nnc(C)c3c(C)n(-c4ccccc4)nc23)C1 (centres undefined) do in these assays?
TRHR enhancer: -2; KCNH2 3.1 inh: -71*; TRPML1 blocker: 21; TRPML1 agonist: 3; KCNH2 WT inh: 16; TRHR agonist: 0

Results for O=C(NCc1ccco1)C1CCN(c2nc3ccccc3n2Cc2ccccc2F)CC1 ?
TRHR enhancer: 0; KCNH2 3.1 inh: -105*; TRPML1 blocker: 27; TRPML1 agonist: 0; KCNH2 WT inh: inconclusive; TRHR agonist: -1

What do the screens show for `O=C(c1cnn(-c2cccc(F)c2)c1-n1cccc1)N1CCN(c2ccccc2F)CC1`?
TRHR enhancer: 0; TRPML1 blocker: -13; TRPML1 agonist: 71*; TRHR agonist: 0

How did CC(CCc1ccccc1)NC(=S)NC(=O)c1ccco1 (centres undefined) do in these assays?
TRHR enhancer: -3; KCNH2 3.1 inh: 2; TRPML1 blocker: 20; TRPML1 agonist: 2; KCNH2 WT inh: 1; TRHR agonist: -1

Results for CCC(=O)N1CCc2cc(CNC(=O)c3cccc(N(C)C)c3)ccc21 ?
TRHR enhancer: 35*; TRPML1 blocker: -26; TRPML1 agonist: 1; TRHR agonist: -1
